The whole screen tested about 220,000 compounds, of which about 910 (0.41%) were called active. What follows is part of a selection rich in actives, with near analogues and random picks from the rest. Measured potencies and affinities stand elsewhere. Values without a mark were called inactive.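 The calls were made as follows: active = primary inhibition above the hit cutoff, then over 50% inhibition at one or more dose response concentrations (cut at about 23% in these data, passing the limit was not always enough); inconclusive = conflicting primary data, or primary hits not chosen for dose response; inactive = low primary inhibition, or under 50% at every dose.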

The assay deals with Aminopeptidase N (Plasmodium falciparum (isolate 3D7)) (UniProt O96935). Put plainly: P. falciparum M1AAP inhibitors, biochemical, fluorogenic H-Leu-NHMec substrate, 1536-well (AID 1445).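 Also: plate controls were DMSO full reaction for no effect and no enzyme background for full effect.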 To be noted: recombinant M1AAP, H-Leu-NHMec fluorogenic kinetic assay; at 30 µM, active compounds read high unless noted.
Chain of Aminopeptidase N (Plasmodium falciparum (isolate 3D7)) (O96935 whole entry, looked up): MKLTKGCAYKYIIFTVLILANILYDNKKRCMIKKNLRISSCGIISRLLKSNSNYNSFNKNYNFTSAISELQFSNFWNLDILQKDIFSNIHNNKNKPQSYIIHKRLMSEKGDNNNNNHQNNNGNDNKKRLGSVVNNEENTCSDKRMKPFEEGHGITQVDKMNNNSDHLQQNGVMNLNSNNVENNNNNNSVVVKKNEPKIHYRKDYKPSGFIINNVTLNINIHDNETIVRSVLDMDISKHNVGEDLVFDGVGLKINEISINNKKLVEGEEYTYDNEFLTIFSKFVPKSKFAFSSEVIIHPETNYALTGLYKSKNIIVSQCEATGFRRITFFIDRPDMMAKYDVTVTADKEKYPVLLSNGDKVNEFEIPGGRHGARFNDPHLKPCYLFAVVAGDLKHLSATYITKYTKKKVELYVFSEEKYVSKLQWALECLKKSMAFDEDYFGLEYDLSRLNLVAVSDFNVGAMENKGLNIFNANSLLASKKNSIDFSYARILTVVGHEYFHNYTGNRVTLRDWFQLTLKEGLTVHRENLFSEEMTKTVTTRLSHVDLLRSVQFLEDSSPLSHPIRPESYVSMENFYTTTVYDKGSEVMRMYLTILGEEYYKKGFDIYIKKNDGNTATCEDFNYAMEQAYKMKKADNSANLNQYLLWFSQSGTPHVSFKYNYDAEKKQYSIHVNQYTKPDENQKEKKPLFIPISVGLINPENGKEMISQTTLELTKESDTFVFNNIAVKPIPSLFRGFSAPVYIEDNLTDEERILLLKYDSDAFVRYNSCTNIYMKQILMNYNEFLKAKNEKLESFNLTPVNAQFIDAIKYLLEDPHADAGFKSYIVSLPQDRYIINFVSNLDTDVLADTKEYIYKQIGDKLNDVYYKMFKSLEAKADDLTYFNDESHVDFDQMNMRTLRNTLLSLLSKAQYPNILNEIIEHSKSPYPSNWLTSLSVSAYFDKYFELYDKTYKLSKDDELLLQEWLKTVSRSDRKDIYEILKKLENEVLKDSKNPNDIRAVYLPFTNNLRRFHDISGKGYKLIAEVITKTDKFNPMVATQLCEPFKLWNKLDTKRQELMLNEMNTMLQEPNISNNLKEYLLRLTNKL
Consider `O=C(COc1ccccc1[N+](=O)[O-])Nc1cccnc1`, for which the inhibition was 7.9%.
For `O=C(O)CSc1nc(-c2ccccc2)nc2c1oc1ccccc12`, the inhibition is 8.15%.
Under `O=C(CSc1nnc(-c2ccccc2)n1Cc1ccccc1)NNC(=O)c1ccccc1O` stands 16.1%.
On to `O=C(Cn1nnc2ccccc21)Nc1ccccc1[N+](=O)[O-]`, for which the inhibition is -1.91%.
In the case of `COc1ccc2cc(CN(C(=O)Nc3ccccc3)C3CCCC3)c(=O)[nH]c2c1` it was 10.9%; in that of `COC(=O)/C(N=Nc1cccc(C(F)(F)F)c1)=C(\C)O`, 8.29%.
As for `COc1ccc(/C=N/NC(=O)CSCC(=O)Nc2ccccc2)cc1`, the inhibition is 0.01%.
For `Cc1sc2ncn(CC(=O)N3CCOCC3)c(=O)c2c1-c1ccccc1`, the inhibition is 22.3%.
Under `CC1=NN(c2nc(-c3ccc(C)cc3)cs2)C(=O)C1N=Nc1ccc2ccccc2c1` (configuration not stated) stands -4.56%; under `CC(=O)Nc1ccc(NC(=O)C2CCCN2C(=O)Nc2ccc(F)c([N+](=O)[O-])c2)cc1` (configuration not stated), 2.21%.
Consider `O=C(NCc1ccccc1)C1CCCN(S(=O)(=O)c2cccc3nonc23)C1` (configuration not stated), for which the inhibition is 34.1%.
In the case of `COc1ccccc1-c1ccc(SCC(=O)NCCc2ccccc2)nn1` it was 10.8%; in that of `O=C(N/N=C/c1ccco1)c1cccc(N2CCCC2=O)c1`, 2.43%.
Take `COc1ccc(N2CCN(CC(=O)N3CCC(C)CC3)CC2)cc1`: the inhibition was 24.4% (active).
On to `N#CC(C#N)=C1C=CC=CN1/C(=C\c1ccco1)C(=O)c1ccc(Cl)cc1`, for which the inhibition is 17.2%.
As to `Cc1ccccc1NC(=O)c1ccccc1O`, the inhibition is 12.9%.
As to `CC1(C)NC(=O)N(CCCCOc2ccccc2[N+](=O)[O-])C1=O`, the inhibition is 1.49%.
For `CC(=O)N1CCN(c2ccc([N+](=O)[O-])cc2)CC1`, the inhibition is 3.7%.
In the case of `CC(C)CC1=NN2C(=N)/C(=C\c3coc4ccccc4c3=O)C(=O)N=C2S1`, the inhibition was 58%.
As to `O=C(NCCc1ccccc1)c1ccncc1`, the inhibition was -0.47%.
For `O=c1[nH]c2ccc(Br)cc2c(-c2ccccc2)c1N1CCOCC1`, the inhibition is 3.65%.
In the case of `Cc1nn(-c2ccccc2)c(Cl)c1/C=C1\SC(=S)N(C)C1=O` it was -0.16%; in that of `Cc1ccc(C)c(CN2CCCN(C(=O)Cn3ncc4c3-c3ccccc3OC4)C2)c1`, 3.24%; in that of `COc1ccc(-c2cc(-c3nnc(-c4ccncc4)o3)c3ccccc3n2)cc1`, 7.37%.
In the case of `CCC(=O)NC(=S)Nc1ccc(N2CCOCC2)cc1` it was 4.46%; in that of `CCC(C)NC(=O)CN(C)S(=O)(=O)c1ccc2c(c1)c(=O)n(C)c(=O)n2C` (configuration not stated), -4.82%; in that of `Cc1cc2c(=O)oc(-c3ccccc3Br)nc2s1`, -4.08%.
In the case of `COc1ccc([N+](=O)[O-])cc1/C=N/NC(=O)/C(=C\c1cccs1)NC(=O)c1ccccc1` it was 4.13%.
In the case of `COCCn1c(SCC(=O)NC(=O)NCc2ccccc2)nc2ccccc21`, the inhibition is -0.93%.
In the case of `CCc1nnc(NS(=O)(=O)c2ccc(NC(=S)NC(=O)c3ccc(Br)cc3)cc2)s1` it was 21.6%.
With `O=C1CC(N(O)C2CC(=O)N(Cc3ccccc3)C2=O)C(=O)N1Cc1ccccc1` (configuration not stated), the inhibition is 6.83%.
In the case of `CCCCN1CNC(=S)N(CCc2ccccc2)C1` it was 2.11%; in that of `Clc1ccc(N2N=C(c3cccs3)CC2c2ccco2)cc1` (configuration not stated), 4.39%; in that of `Cc1ccc(CNC(=O)CSc2nc3ccsc3c(=O)n2Cc2ccccn2)cc1`, 15.8%.
In the case of `Cc1ccc(C(=O)Cn2nnc3ccccc32)cc1C` it was 5.82%; in that of `CC(C)NC(=O)CSc1nnc(-c2ccc(F)cc2)c2ccccc12`, 0.8%; in that of `O=c1[nH]c2sc3c(c2c2nncn12)CCCC3`, 2.29%.
Turning to `COc1ccc(/C=C2\SC(=S)N(C(Cc3ccccc3)C(=O)O)C2=O)cc1` (configuration not stated), the inhibition was 4.89%.
For `N#C/C(=C\c1ccc(-c2cccc(Cl)c2)o1)C(=O)Nc1cccc2cccnc12`, the inhibition was -0.58%.
Under `CCCCNC(=O)Cn1c(=O)oc2cc(S(=O)(=O)N3CC(C)CC(C)C3)ccc21` (configuration not stated) stands 2.08%.
In the case of `O=C(N/N=C/c1cc(Cl)cc([N+](=O)[O-])c1O)C1CC1` it was 29.8%; in that of `O=C(Nc1ccccc1N1CCCC1)c1cccc(Cl)c1Cl`, 5.02%; in that of `CC(C)CCNC(=O)CN(Cc1ccc2c(c1)OCO2)C(=O)Cn1nnc(-c2cccs2)n1`, 24.4% (active).
Under `CCn1c(CC(=O)Nc2cccc(Cl)c2Cl)nnc1SCCOc1ccc(OC)cc1` stands 13.4%.
In the case of `O=C(CSc1ccc(-c2ccc(F)cc2)nn1)NCCc1ccccc1`, the inhibition was -0.33%.
Under `O=C(O)c1cccc(-n2cccc2/C=C2\SC(=O)N(Cc3ccccc3F)C2=O)c1` stands 15.3%.
Under `C/C(Cl)=C\Cn1c(O)c(N=O)c2ccccc21` stands -2.4%; under `C[N+]1(CC(=O)OC2CCCCCCCCCCC2)CCCC1`, 32.9%.
As for `Cc1ccccc1C(=O)N1CCN(c2ccc(NC(=O)c3cccnc3)cc2)CC1`, the inhibition was 1.42%.
Take `O=C(CCCC(=O)N(CC(=O)NC1CCCC1)Cc1ccc2c(c1)OCO2)Nc1ccccn1`: the inhibition is 8.73%.
In the case of `O=C(NCc1ccco1)c1ccc(Cl)c(S(=O)(=O)N2CCOCC2)c1` it was 0.38%; in that of `CC1(C)CC(=O)C(C=NCCc2ccc(S(N)(=O)=O)cc2)=C(O)C1`, 12%; in that of `S=c1nc(-c2csc3c2CCCC3)[nH][nH]1`, -7.04%.
Under `NC(=O)Cn1nc([N+](=O)[O-])nc1Oc1ccccc1C(=O)N1CCOCC1` stands 3.73%; under `COc1ccccc1NS(=O)(=O)c1ccc(N/N=C/c2ccccc2OCC(=O)O)c([N+](=O)[O-])c1`, 13.1%.
Regarding `COc1ccc(-c2nn(-c3ccccc3)cc2/C=C/C(=O)OCC(=O)Nc2cccc(C#N)c2)cc1`, the inhibition is 0.99%.
In the case of `CC(=O)Oc1c(-c2ccco2)oc2ccccc2c1=O` it was 30.4%.

For orientation: inhibition means the relative decrease from the control value, in per cent.

For the origin of these results see PubChem BioAssay AID1445 (SRMLSC, 2008).
